Bioassay records deposited in PubChem by several laboratories.
NCF1 inh = p47phox (human) inhibition; inhibition, % at 24.7 µM; AID 1274; P14598; p47phox/p22phox peptide binding, fluorescence polarization, 2 h; 220,000 tested, 0.53% active;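 active = inhibition above about 30%, limit read from the data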
HMGR II inh = E. faecalis class II HMG-CoA reductase inhibition; purified E. faecalis HMGR, NADPH absorbance 340 nm kinetic; inhibition, % at 10 µM; 190,000 tested, 0.41% active; AID 1066;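 active = inhibition above a set limit, the median over all tested compounds plus 3 SD, cut at about 9.5% in these data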;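 note: enzyme runs in reverse so mevalonate oxidation gives rising NADPH absorbance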
dFosB activator = mouse delta FosB homodimer activation. P13346. purified delta FosB, TAMRA-CDK5 oligo fluorescence polarization; percent of positive-control signal above neutral wells. activation, % at 25 µM. 340,000 tested, 0.99% active. AID 493131;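 active = mean activation above about 17%, with every replicate also reaching it, limit read from the data, passing the limit was not always enough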
Target sequence (P13346 whole entry, looked up): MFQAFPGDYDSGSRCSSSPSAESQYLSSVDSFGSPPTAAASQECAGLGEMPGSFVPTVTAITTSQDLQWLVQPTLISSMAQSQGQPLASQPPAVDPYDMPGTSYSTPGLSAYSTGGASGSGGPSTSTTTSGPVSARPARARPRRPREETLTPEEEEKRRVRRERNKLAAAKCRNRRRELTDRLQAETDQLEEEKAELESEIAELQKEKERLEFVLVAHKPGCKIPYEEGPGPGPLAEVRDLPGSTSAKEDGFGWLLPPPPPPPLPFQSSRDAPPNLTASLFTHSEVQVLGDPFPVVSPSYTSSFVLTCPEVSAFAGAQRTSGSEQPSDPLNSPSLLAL
14-3-3 Bad inh = disrupts binding of bovine 14-3-3 zeta to phospho-Bad peptide. TR-FRET 14-3-3zeta/Dy647-pBad peptide displacement, 1 h. 220,000 tested, 0.71% active. AID 781. inhibition, % at 21.7 µM;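 active = inhibition above about 70%, limit read from the data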
Target sequence (P63103 whole entry, looked up): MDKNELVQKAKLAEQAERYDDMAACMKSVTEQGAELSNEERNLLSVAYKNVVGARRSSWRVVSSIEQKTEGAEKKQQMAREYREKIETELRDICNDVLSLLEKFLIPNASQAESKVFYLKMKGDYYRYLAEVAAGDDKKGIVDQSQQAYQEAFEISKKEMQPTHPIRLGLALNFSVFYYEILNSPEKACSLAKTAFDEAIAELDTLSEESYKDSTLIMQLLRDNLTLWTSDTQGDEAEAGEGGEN
Each line names hits and unclear results; the compound was inactive in the other large screens; [ ] = another dose, or the depositor's remark. An excerpt weighted towards active compounds, which were near 1.9% of everything screened.

CCO/C(=C/c1sc2ccc(OC)cc2[n+]1CCCS(=O)(=O)[O-])CC	none
Nc1ccc(Br)c2c1C(=O)c1ccccc1C2=O	NCF1 inh 37 (no result: dFosB activator)
C/C(=N/NS(=O)(=O)c1ccc(C)cc1)c1cccc(NC(=O)c2cccc(Cl)c2)c1	none
N#Cc1cc(-c2ccccc2)nn1-c1ccccc1	NCF1 inh 34, 14-3-3 Bad inh 80[fluorescence artefact?]
O=C(NCCCO)c1ccc(CSc2nc3ccccc3[nH]2)cc1	HMGR II inh 13.2 (no result: NCF1 inh)
CCCCOc1ccc(C(=O)Nn2c(-c3cccs3)nc3ccccc3c2=O)cc1	none
Brc1ccc(CSc2nnc3ccccn23)cc1	HMGR II inh 15
COC(=O)CCC(=O)NC(=S)Nc1ccc(S(=O)(=O)Nc2cc(OC)nc(OC)n2)cc1	none
Cc1ccc(NC(=O)c2cc3c(=O)oc4ccc(C)cc4c3s2)nc1	14-3-3 Bad inh 78 (no result: HMGR II inh, dFosB activator)
Cc1ccc(NS(=O)(=O)c2ccc3c(c2)NC(=O)CC(=O)N3)cc1C	HMGR II inh 9.9
COc1ccc(CCNC(=O)c2ccccc2Cl)cc1OC	HMGR II inh 18
O=c1c2ccccc2nc(CSc2nnnn2-c2ccccc2)n1-c1ccccc1Cl	NCF1 inh 40
CCC1CCCCN1S(=O)(=O)c1ccc(NC(=O)c2cccs2)cc1 (stereo not drawn)	HMGR II inh 11
CC(=O)NCCc1ccc(S(=O)(=O)NCc2ccc3c(c2)OCO3)cc1	none
c1cc2c3c(cccc3c1)NC1(CCCCC1)N2	dFosB activator 40
COc1ccc(N=Cc2nc(-c3ccco3)oc2O)cc1	HMGR II inh 11
COc1ccc(Nc2c3ccccc3nc3ccccc23)cc1	dFosB activator 60 (no result: NCF1 inh, HMGR II inh, 14-3-3 Bad inh)
Cn1c(CO)cnc1SCc1ccc(F)cc1	HMGR II inh 15
N#Cc1c(-c2ccccc2)nc(SCC(=O)Nc2nnc(C(F)(F)F)s2)[nH]c1=O	HMGR II inh 13
CN(C)c1ccc(N=Cc2nc(-c3ccccc3)oc2O)cc1	NCF1 inh 58
CCc1cc(=O)oc2cc3occ(-c4ccc(OC)c(F)c4)c3cc12	NCF1 inh 47, dFosB activator inconclusive, 14-3-3 Bad inh 94
COc1cc(Nc2c3ccccc3nc3ccccc23)cc(OC)c1OC	dFosB activator 44 (no result: NCF1 inh, HMGR II inh, 14-3-3 Bad inh)
CSc1ncccc1C(=O)OCC(=O)c1ccc[nH]1	none (no result: NCF1 inh, HMGR II inh, 14-3-3 Bad inh)
CC(=O)Nc1nnc(SCc2ccc(F)cc2)s1	none
Cc1ccc(-c2nnc(NCc3ccccc3)c3ccccc23)cc1	none
O=C(NC(=S)Nc1ncccn1)c1ccc(Cl)cc1Cl	none
Cn1c(C(=O)NCCN2CCN(c3ccccc3F)CC2)cc2c(=O)n(C)c3ccccc3c21	none
CCc1ccc(S(=O)(=O)Nc2ccc(Cl)cn2)cc1	none (no result: NCF1 inh, HMGR II inh, 14-3-3 Bad inh)
CCOc1cc(CN2CCN(c3ccc(C(C)=O)cc3)CC2)ccc1OC	14-3-3 Bad inh 89
COc1ccc(Nc2nc(N3CCCC3)c3ccccc3n2)cc1	dFosB activator 59
CCCCc1c(C)nc2c(OC)cccc2c1SCCC(=O)O	NCF1 inh 34
COc1ccc(Nc2cc(C(=O)NCCCN3CCN(C)CC3)c3ccccc3n2)cc1OC	NCF1 inh 73
CC(=O)Nc1ccccc1NC(=O)C/C(C)=N/NC(=O)C1CCCCC1	none (no result: NCF1 inh, HMGR II inh, 14-3-3 Bad inh)
CN(C)CCOc1ccccc1-c1ccccc1	14-3-3 Bad inh 72
O=S(=O)(c1ccc(N2CCC(c3ccc(Cl)cc3)=N2)cc1)N(CCO)CCO	none
O=C(CN1C(=O)NC(Cc2ccccc2)C1=O)Nc1ccccc1F (stereo not drawn)	none (no result: NCF1 inh, HMGR II inh, 14-3-3 Bad inh)
CC(=O)c1ccc(NC(=O)c2ccc(NC(=O)CCS(=O)(=O)c3cccs3)cc2)cc1	none
Cc1ccc(NC(=O)c2ccc(-c3nn(C)c(=O)c4ccccc34)cc2)cc1	none
CCOC(=O)N1CCN(C(=O)CSc2ccc(-c3cccnc3)nn2)CC1	HMGR II inh 10 (no result: dFosB activator)
NC(=O)NC(Cc1ccccc1)C(=O)N1CCN(S(=O)(=O)c2ccc(Cl)cc2)CC1 (stereo not drawn)	none (no result: NCF1 inh, HMGR II inh, 14-3-3 Bad inh)
COc1ccc(C(=O)NCc2ccccn2)cc1	none
COc1cc([N+](=O)[O-])ccc1-c1ccc(C(=O)Nc2ccc(NC(C)=O)cc2)o1	14-3-3 Bad inh 95[fluorescence artefact?]
COc1ccccc1CNC(=O)C1CC(c2c(Cl)cccc2Cl)=NO1 (stereo not drawn)	14-3-3 Bad inh 70
O=C(CCCn1c(=O)c2cccn2c2cccnc21)NCc1cccc(Br)c1	none (no result: NCF1 inh, HMGR II inh, 14-3-3 Bad inh)
COCCOC(=O)C1=C(C)N=C2SCCC(=O)N2C1c1ccc(OC(=O)c2ccco2)cc1 (stereo not drawn)	none
Cc1ncc([N+](=O)[O-])n1CCO	none
CCCCN(C(=O)Cc1cccs1)c1nnc(-c2cccnc2)s1	14-3-3 Bad inh 71
COc1ccc(C(=O)OCC(=O)NC2CCCC2)c(OC)c1OC	none (no result: NCF1 inh, HMGR II inh, 14-3-3 Bad inh)
Cc1c(/C=N/NC(=O)CNc2ccccc2)c2ccccn2c1C(=O)c1ccncc1	none
Cn1cc([N+](=O)[O-])c(C(=O)Nc2ccc(-c3nc4ccccc4[nH]3)cc2)n1	HMGR II inh 12.1
COc1cccc(OC)c1OCCNC(C)(C)C	none
COC(=O)c1c(NC(=O)CN2CCN(Cc3ccc4c(c3)OCO4)CC2)sc(C)c1C	dFosB activator inconclusive
COc1ccccc1Nc1c2ccccc2nc2ccccc12	dFosB activator 37 (no result: NCF1 inh, HMGR II inh, 14-3-3 Bad inh)
CCN(CC)c1ccc(Nc2nc(N3CCOCC3)c3ccccc3n2)cc1	none
Clc1ccc(Cc2ccc(Cl)nn2)c(Cl)c1	none
Oc1ccc(N2CCN(C(=S)NCCc3ccccc3)CC2)cc1	NCF1 inh 95
COc1ccccc1-[n+]1c(C)cc(/C=C2\Sc3ccccc3N2C)cc1C	none (no result: HMGR II inh)
Cc1noc(C)c1CSCC(=O)Nc1nc2ccc(F)cc2s1	none (no result: NCF1 inh, HMGR II inh, 14-3-3 Bad inh)
CC(=O)N1CCN(c2ccc(NC(=O)c3ccc4c(c3)OCCO4)cc2)CC1	none
COc1ccc(/C(C)=N/NC(=O)CNC(=O)c2cccnc2)cc1	none (no result: NCF1 inh, HMGR II inh, 14-3-3 Bad inh)
O=C(N/N=C/c1cc([N+](=O)[O-])ccc1O)C12CC3CC(CC(C3)C1)C2	HMGR II inh 13
Fc1ccc(-c2cnn3c(-c4cccs4)ccnc23)cc1	none
O=C(NCCCN1CCCCCC1)C1CC(=O)N(CCc2ccccc2)C1 (stereo not drawn)	NCF1 inh 55
COc1cc(CNCc2ccncc2)cc(Br)c1OCc1ccccc1F	14-3-3 Bad inh 83
CN(C)CCOCCOc1ccccc1-c1ccccc1	14-3-3 Bad inh 87
